The source of these data is PubChem BioAssay.

Assay [1] deals with Wnt5a (protein binding on small-molecule microarray). The assay can be described thus: small molecules binding Wnt5a protein – biophysical, small-molecule microarray, 635/667 nm fluorescence, primary screen (AID 1142).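 Also: fluorescence read at 667 nm with signal to noise per printed feature.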 Conditions: 635 nm fluorescence, higher = more signal.
Assay [2] is described as follows: ATP-based viability of Huh7 replicon cells – cell-based, CellTiter-Glo luminescence, basal, 48 h, cytotoxicity control for HCV replication inhibitor project, primary screen (AID 1143).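 Also: Huh7 hepatoma cells carrying a hepatitis C replication reporter with no stimulus; test concentration not given here.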 Conditions: higher = more signal, called active from +8 up or from −8 down. For orientation: Replicon systems follow genome replication, usually without infectious particles.
Assay [3] can be described thus: Pseudomonas biofilm growth suppression – PAO1 strain, BacTiter-Glo luminescence, LB-PBS, primary screen (AID 1144). Conditions: P. aeruginosa PAO1 biofilm, 12 h, higher = more signal.
The nature of assay [4]: basal CRE-LacZ reporter activity in PC12 – cell-based, unstimulated, primary screen (AID 1145). The following applies: no forskolin, luminescence, 4.5 h, higher = more signal, called active from +8 up or from −8 down.
The nature of assay [5]: forskolin-driven CRE-LacZ activity in PC12 – cell-based, CRE-LacZ reporter, forskolin-stimulated, primary screen (AID 1146).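 Also: PC12 cells with 6xCRE LacZ reporter stimulated by forskolin 10 µM; beta-galactosidase reporter signal reflecting CREB driven transcription.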 The following applies: luminescence, 4.5 h, higher = more signal, called active from +8 up or from −8 down.
Assay [6] concerns the target Streptavidin (Streptomyces avidinii) (UniProt P22629). The assay can be described thus: compounds binding control protein streptavidin – biophysical, small-molecule microarray, 635/667 nm fluorescence, artefact control for SMM compound annotation, primary screen (AID 1147).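 Also: signal reflects streptavidin binding to arrayed compounds as a control protein.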 Conditions: higher = more signal.
Assay [7] is described as follows: probe aInhba binding on compound microarray – biochemical, small-molecule microarray, 635/667 nm fluorescence, primary screen (AID 1148).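 Also: score merges 667nm spot fluorescence with signal-to-noise for antibody binding to printed compounds.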 Conditions: higher = more signal.
Assay [8] addresses Torsin-1A (Homo sapiens) (UniProt O14656). The assay can be described thus: TOR1A wild-type binding on microarray – cell lysate, small-molecule microarray, lysate, 635/667 nm, primary screen (AID 1149). Conditions: COS7 hTOR1A-WT lysate, 635 nm fluorescence, higher = more signal.
Assay [9] has the same target. The assay can be described thus: torsin A mutant lysate binding on microarrays – cell lysate, small-molecule microarray, COS7 lysate, 635/667 nm fluorescence, primary screen (AID 1150).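 Also: score pools 667 nm emission and signal to noise measuring lysate protein binding.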 Conditions: COS7 hTOR1A mutant lysate, 635 nm fluorescence, higher = more signal.
The subject of assay [10] is Sonic hedgehog protein (Shh). The assay can be described thus: Sonic hedgehog microarray binding compounds – biochemical, small-molecule microarray, 635/667 nm fluorescence, primary screen (AID 1151).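 Also: Shh protein binding to compounds spotted on small-molecule microarray slides; score combines spot fluorescence intensity with signal-to-noise across triplicate slides.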 The following applies: 635 nm fluorescence, higher = more signal.
Assay [11] in a line: optical density shifts of acrAB sulA E. coli – strain DRC41, OD650, 48 h, E. coli filamentation inducer project, primary screen (AID 1152).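 Also: E. coli MC1000 strain DRC41 lacking acrAB efflux pump and sulA.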 Conditions: higher = more signal, called active from +8 up or from −8 down.
The nature of assay [12]: probe aLefty1 binding on compound microarray – biochemical, small-molecule microarray, 635/667 nm fluorescence, primary screen (AID 1153).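 Also: score merges spot fluorescence with signal-to-noise ratio from the scanned slide images.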 Conditions: higher = more signal.
A short description of assay [13]: plasmodial surface anion channel blockers, osmotic lysis – cell-based, P. falciparum Indochina, OD700, 1 h, primary screen (AID 1154). The following applies: P. falciparum Indochina infected RBC osmotic lysis, higher = more signal, called active from +8 up or from −8 down.
Assay [14] can be described thus: plasmodial surface anion channel blockers, osmotic lysis – cell-based, P. falciparum Indochina, OD700, 2 h, primary screen (AID 1155).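 Also: lysis reports solute entry through the parasite surface anion channel PSAC.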 The following applies: P. falciparum Indochina infected erythrocytes, higher = more signal, called active from +8 up or from −8 down.
Assay [15] is described as follows: changes in parasitized red cell lysis, either direction – P. falciparum Indochina, OD700, 3 h, PSAC antagonist project, primary screen (AID 1156). The following applies: P. falciparum-infected erythrocytes, osmotic lysis, higher = more signal, called active from +8 up or from −8 down.
Assay [16] can be described thus: plasmodial surface anion channel blockers, osmotic lysis – cell-based, P. falciparum Indochina, OD700, 18 h, primary screen (AID 1157). Conditions: P. falciparum Indochina infected erythrocytes, osmotic lysis OD700, 18 h; higher = more signal, called active from +8 up or from −8 down.
Assay [17] is described as follows: S6 kinase pathway phospho-S6 level changes – cell-based, A549, cytoblot, luminescence, serum-stimulated, primary screen (AID 1158).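 Also: serum-stimulated A549 lung adenocarcinoma cells; signal is phosphorylated S6 detected by cytoblot immunostaining with HRP secondary.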 The following applies: 5 h, higher = more signal.
The target in assay [18] is NADPH oxidase 2 (Homo sapiens) (UniProt P04839). The assay can be described thus: compounds shifting NOX2 Amplex Red fluorescence – cell-based, HEK293-NOX2, PMA-stimulated, NOX inhibitor project, primary screen (AID 1159). Also: test concentration not given here. The following applies: 45 min, higher = more signal, called active from +8 up or from −8 down.
Assay [19] concerns the target NADPH oxidase 4 (Homo sapiens) (UniProt Q9NPH5). Briefly: compounds shifting NOX4 Amplex Red fluorescence – cell-based, HEK293-NOX4, tetracycline-induced, NOX inhibitor project, primary screen (AID 1160). Conditions: HEK293-NOX4, Amplex Red H2O2 fluorescence, 45 min; higher = more signal, called active from +8 up or from −8 down.
Assay [20] addresses NADPH oxidase 5 (Homo sapiens) (UniProt Q96PH1). The assay can be described thus: compounds shifting NOX5 Amplex Red fluorescence – cell-based, HEK293-NOX5, NOX inhibitor project, primary screen (AID 1161). The following applies: HEK293-NOX5, ionomycin, 45 min, higher = more signal.

Calls of active or inactive are those of the source. Unless noted, no rule for the calls is given here.

Sequence of Torsin-1A (Homo sapiens) (O14656 whole entry, looked up): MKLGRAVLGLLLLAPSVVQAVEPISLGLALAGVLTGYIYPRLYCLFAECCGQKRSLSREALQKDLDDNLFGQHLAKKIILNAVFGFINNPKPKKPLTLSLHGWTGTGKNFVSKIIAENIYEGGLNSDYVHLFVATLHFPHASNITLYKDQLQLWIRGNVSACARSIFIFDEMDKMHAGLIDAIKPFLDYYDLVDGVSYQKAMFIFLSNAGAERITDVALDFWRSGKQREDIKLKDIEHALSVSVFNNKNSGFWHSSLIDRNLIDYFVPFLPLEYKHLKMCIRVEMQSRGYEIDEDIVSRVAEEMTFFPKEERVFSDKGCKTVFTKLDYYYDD
Sequence of NADPH oxidase 5 (Homo sapiens) (Q96PH1 whole entry, looked up): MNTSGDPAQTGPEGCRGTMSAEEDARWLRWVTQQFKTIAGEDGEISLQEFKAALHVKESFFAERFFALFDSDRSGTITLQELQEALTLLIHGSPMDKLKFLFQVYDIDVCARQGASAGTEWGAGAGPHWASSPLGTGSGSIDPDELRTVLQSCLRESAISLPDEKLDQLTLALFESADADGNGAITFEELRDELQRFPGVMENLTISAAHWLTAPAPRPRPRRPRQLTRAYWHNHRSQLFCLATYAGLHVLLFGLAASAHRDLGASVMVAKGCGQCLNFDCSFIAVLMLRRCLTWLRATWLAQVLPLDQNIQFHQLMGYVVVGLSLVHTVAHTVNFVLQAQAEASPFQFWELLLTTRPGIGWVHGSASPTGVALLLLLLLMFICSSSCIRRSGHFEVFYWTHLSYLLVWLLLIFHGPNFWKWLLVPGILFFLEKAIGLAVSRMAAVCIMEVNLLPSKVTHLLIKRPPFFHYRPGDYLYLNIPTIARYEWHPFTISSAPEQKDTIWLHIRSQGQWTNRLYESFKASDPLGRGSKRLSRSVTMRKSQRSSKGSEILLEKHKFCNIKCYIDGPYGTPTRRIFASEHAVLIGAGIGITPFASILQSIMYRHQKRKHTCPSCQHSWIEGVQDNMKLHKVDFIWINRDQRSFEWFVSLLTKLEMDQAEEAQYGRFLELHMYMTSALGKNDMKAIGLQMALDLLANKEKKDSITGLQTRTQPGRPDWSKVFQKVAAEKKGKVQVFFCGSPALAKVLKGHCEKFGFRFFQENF
Sequence of Streptavidin (Streptomyces avidinii) (P22629 whole entry, looked up): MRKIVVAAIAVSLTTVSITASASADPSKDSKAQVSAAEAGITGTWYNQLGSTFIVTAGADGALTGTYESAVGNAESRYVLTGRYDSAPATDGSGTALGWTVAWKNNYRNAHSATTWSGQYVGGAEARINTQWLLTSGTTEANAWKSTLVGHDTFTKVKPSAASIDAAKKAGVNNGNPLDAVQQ
Sequence of NADPH oxidase 4 (Homo sapiens) (Q9NPH5 whole entry, looked up): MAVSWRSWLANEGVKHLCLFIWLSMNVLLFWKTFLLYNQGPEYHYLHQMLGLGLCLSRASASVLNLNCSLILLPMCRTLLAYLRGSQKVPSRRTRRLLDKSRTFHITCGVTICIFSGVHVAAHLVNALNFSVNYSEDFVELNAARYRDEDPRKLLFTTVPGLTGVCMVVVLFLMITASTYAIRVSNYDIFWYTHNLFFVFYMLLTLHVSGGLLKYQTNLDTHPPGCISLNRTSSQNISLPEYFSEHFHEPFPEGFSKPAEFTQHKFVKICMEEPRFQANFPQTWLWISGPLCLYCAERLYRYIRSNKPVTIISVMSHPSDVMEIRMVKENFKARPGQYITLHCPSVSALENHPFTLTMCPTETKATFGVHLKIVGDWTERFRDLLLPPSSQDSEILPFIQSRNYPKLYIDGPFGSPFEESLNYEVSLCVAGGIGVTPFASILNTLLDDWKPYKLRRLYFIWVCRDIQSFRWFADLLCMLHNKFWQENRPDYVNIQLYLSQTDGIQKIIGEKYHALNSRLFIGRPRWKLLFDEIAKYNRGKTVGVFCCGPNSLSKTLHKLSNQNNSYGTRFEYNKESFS
Sequence of NADPH oxidase 2 (Homo sapiens) (P04839 whole entry, looked up): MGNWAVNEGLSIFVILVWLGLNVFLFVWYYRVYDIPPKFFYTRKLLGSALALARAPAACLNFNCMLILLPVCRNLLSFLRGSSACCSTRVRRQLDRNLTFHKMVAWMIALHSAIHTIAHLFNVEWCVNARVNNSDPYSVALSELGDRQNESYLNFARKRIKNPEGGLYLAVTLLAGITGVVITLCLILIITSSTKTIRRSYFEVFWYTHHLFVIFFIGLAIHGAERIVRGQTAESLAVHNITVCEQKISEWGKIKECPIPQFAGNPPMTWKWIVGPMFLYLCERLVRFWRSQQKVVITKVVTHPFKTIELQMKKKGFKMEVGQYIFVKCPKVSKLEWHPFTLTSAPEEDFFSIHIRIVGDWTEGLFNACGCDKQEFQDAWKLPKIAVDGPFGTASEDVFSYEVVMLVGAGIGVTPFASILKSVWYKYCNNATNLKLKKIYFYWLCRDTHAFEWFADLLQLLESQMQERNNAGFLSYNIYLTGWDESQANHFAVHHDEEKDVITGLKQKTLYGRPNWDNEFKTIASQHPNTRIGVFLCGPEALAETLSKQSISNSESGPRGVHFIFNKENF

For the molecule `COC(=O)CC=C[C@H](C)[C@@H](OCc1ccccc1Br)C(C)C`, the composite z-score in assay [1] is -0.106; in assay [6] it was 0.228; in assay [7], -0.128; in the assay with Torsin-1A (Homo sapiens) [8], 0.066; with Torsin-1A (Homo sapiens) [9] it was 0.674; in assay [10], 0.438. In addition, the composite z-score in assay [12] is -0.149. Moreover, the z-score in assay [2] was 0.298 (inactive); in assay [3], -0.643 (inactive); in assay [4], 0.194 (inactive); in [5] it was 0.615 (inactive); in assay [11], 0.358 (inactive); in [13] it was 0.644 (inactive). Also, the z-score in [14] was 0.673 (inactive); in [15], 1.01 (inactive); in assay [16], 0.589 (inactive); in assay [17], 0.104; in [18], 1.04 (inactive); in [19], 0.478 (inactive). Besides, the z-score in [20] amounted to 0.457.
As for `O=C1O[C@@H](c2ccccc2)[C@@H](c2ccccc2)N2[C@@H](c3ccc(O)cc3)[C@]3(C(=O)Nc4ccccc43)[C@@H](C(=O)O)[C@H]12`, the composite z-score in [1] was -0.0286; in assay [6] it was 0.0078; in assay [7] it was 0.0442; with Torsin-1A (Homo sapiens) [8], 0.509; with Torsin-1A (Homo sapiens) [9], 0.548; in assay [10] it was -0.192. In [12], this molecule gave a composite z-score of -0.0536. For the same molecule, the z-score in [2] is -4.36 (inactive); in assay [3], 0.0547 (inactive); in assay [4], 0.568 (inactive); in [5], 0.532 (inactive); in assay [11] it was 0.772 (inactive); in [13], 1.41 (inactive). In addition, the z-score in [14] was -0.968 (inactive); in assay [15], 1.11 (inactive); in assay [16], -1.77 (inactive); in [17], 1.87; in assay [18] it was -0.215 (inactive); in assay [19], -0.652 (inactive). Further, in assay [20], the z-score amounted to 0.0434.
Take `CCN1C(=O)[C@H]2[C@H]3[C@H](O)[C@H](O)CC(=NOC[C@@H](C)[C@H](OCc4ccccc4)C(C)C)[C@@H]3CC[C@H]2C1=O`: the composite z-score in assay [1] is 0.0339; in assay [6], 0.251; in assay [7], -0.0458; with Torsin-1A (Homo sapiens) [8] it was 0.221; with Torsin-1A (Homo sapiens) [9], 1.05; in assay [10], 0.119. Further, in [12], the composite z-score was -0.144. Moreover, the z-score in assay [2] is -0.994 (inactive); in [3], 0.683 (inactive); in assay [4], 0.513 (inactive); in [5] it was 0.435 (inactive); in [11], 0.618 (inactive); in [13] it was 0.551 (inactive). The z-score in [14] was 0.106 (inactive); in [15], 0.061 (inactive); in [16] it was 0.0723 (inactive); in assay [17], -0.357; in assay [18], -0.136 (inactive); in [19] it was 0.338 (inactive). Also, the z-score in assay [20] was -0.287.
In the case of `CO[C@H]1COC(=O)[C@@H]2CCCN2C(=O)CC=C[C@@H](C)[C@H](OC)COC(=O)CC=C[C@@H]1C`, the composite z-score in [1] is 0.191; in assay [6], -0.689; in assay [7], -0.0858; in the assay with Torsin-1A (Homo sapiens) [8] it was 1.49; with Torsin-1A (Homo sapiens) [9], 1.27; in assay [10], 1.98. Also, in [12], the composite z-score is -0.0974. Moreover, the z-score in assay [2] is -1.32 (inactive); in [3] it was -1.11 (inactive); in assay [4], 2.42 (inactive); in [5], 0.104 (inactive); in [11] it was 0.604 (inactive); in assay [13] it was -0.0558 (inactive). Further, the z-score in assay [14] is -1.3 (inactive); in assay [15], -0.464 (inactive); in [16] it was -1.7 (inactive); in assay [17], 2.35; in assay [18], -0.331 (inactive); in assay [19], 0.631 (inactive). Also, the z-score in [20] turned out to be 0.557.
Regarding `C=CCNC(=O)[C@H]1[C@@H]2C(=O)O[C@@H](c3ccccc3)[C@@H](c3ccccc3)N2[C@@H](c2ccc(O)cc2)[C@]12C(=O)N(C(=O)OCCOC)c1ccc(C#CC3=CCCCC3)cc12`, the composite z-score is 0.411 in assay [1]; 0.841 in assay [6]; 0.935 in [7]; 0.757 with Torsin-1A (Homo sapiens) [8]; 1.14 with Torsin-1A (Homo sapiens) [9]; 1.45 in [10]. In addition, in [12], the composite z-score is 1.81. In addition, the z-score in [2] is -3.95 (inactive); in assay [3] it was 0.101 (inactive); in assay [4], -0.878 (inactive); in [5], -0.633 (inactive); in [11] it was -0.383 (inactive); in [13], 1.65 (inactive). In addition, the z-score in assay [14] was 0.929 (inactive); in assay [15], 0.0207 (inactive); in assay [16], 0.506 (inactive); in [17], -0.25; in [18], 1.96 (inactive); in assay [19], -0.149 (inactive). Besides, the z-score in [20] came out at 1.47.
